Data on 40 compounds can be found in PubChem BioAssay (Tox21).

Molecules are shown by their SMILES. Where “and” joins values, the source holds several entries; their conditions need not be identical. Identical values can stand only once. Results filed as inconclusive are left out. A call without a number means that no potency is given here. Calls of active or inactive are those of the source. The call rests on the fitted dose curve; in most records, active means well fitted cell-killing curve with a large enough effect in the repeat runs; inconclusive means weak or mixed curves, or effect the other way; inactive means no such curve, though single readings can be large or run the other way.
Potency means the concentration at half of the fitted maximal effect.

A short description of this experiment: qHTS assay to identify small molecule antagonists of the vitamin D receptor (VDR) signaling pathway - cell viability counter screen (AID 743225). Further: nearly all actives have a fitted effect of over 50% in size. Conditions: VDR-bla HEK293T viability, CellTiter-Glo luminescence, 16 h; series mostly up to 61 µM. The text has this: U.S. Tox21 Program National Center for Advancing Translational Sciences [NCATS] NIH Chemical Genomics Center [NCGC] U.S. Environmental Protection Agency [EPA] National Institutes of Environmental Health Sciences [NIEHS] National Toxicology Program [NTP] U.S. Food and Drug Administration [FDA] Tox21 Assay Overview: The vitamin D receptor (VDR), a member of nuclear hormone receptor superfamily, plays a critical role in calcium homeostasis and bone metabolism. It is also involved in cell differentiation and growth, and thrombogenicity. To identify the compounds that inhibit VDR signaling, the VDR-UAS-bla HEK 293T cell line (Invitrogen, Carlsbad, CA, USA) containing a beta-lactamase reporter gene under the control of an upstream activator sequence (UAS) was used to screen the Tox21 10K compound library. The cytotoxicity of the Tox21 compound library against the VDR-bla cell line was tested in parallel by measuring the cell viability using CellTiter-Glo assay (Promega, Madison, WI) in the same wells.
Tox21 Assay Protocol Summary: VDR-bla cells were dispensed at 2,000 cells/5 uL of assay medium per well into black wall/clear-bottom 1536-well plates using a Multidrop Combi (Thermo Fisher Scientific, Waltham, MA) dispenser. After the assay plates were incubated at a 37C and 5% CO2 for 4 h, 23 nL of compounds dissolved in DMSO, positive controls or DMSO only was transferred to the assay plate by a Pintool station (Kalypsys, San Diego, CA), followed by addition of 1 uL of 1-alpha, 25-Dihydroxy Vitamin D3 (3 nM, final concentration in the wells) using a Bioraptr Flying Reagent Dispenser (FRD) workstation (Beckman Coulter, Indianapolis, IN). The plates were incubated at 37C and 5% CO2 for 16 h, and then 1 uL of LiveBLAzerTM B/G FRET substrate was added using a Bioraptr FRD. The plates were incubated at room temperature for 2 h and fluorescence intensity was measured by an Envision plate reader (PerkinElmer, Shelton, CT). For cell viability readout that measures cytotoxicity, 3 ul/well of CellTiter-Glo reagent was added into the assay plates using a Bioraptr FRD. After 30 min incubation at room temperature, the luminescence intensity in the plates was measured using a ViewLux plate reader (PerkinElmer).
(qHTS replaces the single test concentration by a dilution series.)
Consider `C[C@]12CC[C@@H]3c4ccc(OC(=O)N(CCCl)CCCl)cc4CC[C@H]3[C@@H]1CC[C@@H]2O`, for which the Potency entry is “inactive”.

For `CC[C@H]1C[C@@H]2C[C@H]3c4[nH]c5ccc(OC)cc5c4CCN(C2)[C@@H]13`, the Potency result was “inactive”.

Regarding `C1CCC2CCCCC2C1` (stereo not given), the Potency result is “inactive”.

As to `CCOC(=O)CC(=O)CCl`, the Potency result is “inactive”.

Turning to `CCN`, the Potency entry was “inactive”.

Consider `Cc1ccc(OP(=O)(Oc2ccccc2)Oc2ccccc2)cc1`, for which the Potency entry was “inactive”.

Turning to `CCCCCCCCCC[N+](C)(C)CCCCCCCCCC`, the Potency is 15.5 µM (active).

In the case of `CC(C)CC(C)N` (stereo not given), the Potency entry was “inactive”.

Turning to `CC(=O)[O-].[Tl+]`, the Potency entry was “inactive”.

Turning to `OC(c1ccc(Cl)cc1)(c1ccc(Cl)cc1)C(Cl)(Cl)Cl`, the Potency entry was “inactive”.

With `Nc1ccccc1C(=O)Oc1ccc2ccccc2c1`, the Potency entry is “inactive”.

In the case of `O=C1NCN(c2ccccc2)C12CCN(CC1COc3ccccc3O1)CC2` (stereo not given), the Potency entry is “inactive”.

In the case of `O=C(CBr)c1ccc(O)cc1`, the Potency result is “inactive”.

For `Cn1cc(C2=C(c3cn(C4CCN(Cc5ccccn5)CC4)c4ccccc34)C(=O)NC2=O)c2ccccc21`, the Potency result was “inactive”.

As to `CC(C)OS(C)(=O)=O`, the Potency result was “inactive”.

For `O=C(O)c1cc[c]([Hg][Cl])cc1`, the Potency was 21.9 µM (active).

On to `COc1cccc(C(=O)CCN[C@@H](C)[C@H](O)c2ccccc2)c1`, for which the Potency result was “inactive”.

Regarding `O=C(O)C1C2CCC(O2)C1C(=O)O` (stereo not given), the Potency result is “inactive”.

As to `O=[N+]([O-])c1ccc(Oc2ccc(C(F)(F)F)cc2[N+](=O)[O-])cc1`, the Potency entry is “inactive”.

Take `CCCCCCCCCCCCCC[P+](CCCCCC)(CCCCCC)CCCCCC` (tested in a mixture with another compound): the Potency was 2.75 µM (active).

On to `[Cl][Sb]([Cl])[Cl]`, for which the Potency result was “inactive”.

Turning to `CCCN(CCC)c1c([N+](=O)[O-])cc(S(N)(=O)=O)cc1[N+](=O)[O-]`, the Potency was 11.7 µM (active).

Regarding `CCCCCCCCCCCCCCCC[N+](C)(C)C`, the Potency was 21.1 µM (active) and 21.9 µM (active) and 23.9 µM (active).

In the case of `O=c1[nH]c2ccccc2n1C1CCN(CCCC(c2ccc(F)cc2)c2ccc(F)cc2)CC1`, the Potency is 24.5 µM (active).

For `ClC1=C(Cl)C2(Cl)C3C(Cl)C(Cl)CC3C1(Cl)C2(Cl)Cl` (stereo not given), the Potency was 54.8 µM (active) and 49 µM (active).

Consider `CCOCn1c(-c2ccc(Cl)cc2)c(C#N)c(Br)c1C(F)(F)F`, for which the Potency was 4.9 µM (active).

For `c1ccc2c(c1)[nH]c1cnccc12`, the Potency result is “inactive”.

`S=C=Nc1cccc2ccccc12`: the Potency entry was “inactive”.

`N#CSCSC#N`: the Potency is 50.1 µM (active) and 34.3 µM (active).

Regarding `CC(C)C1CCC(Cc2ccc(Cl)cc2)C1(O)Cn1cncn1` (stereo not given), the Potency was 48.5 µM (active).

Regarding `CCN(CC)C(=S)[S-].CCN(CC)C(=S)[S-].[Zn+2]`, the Potency was 3.06 µM (active).

On to `CC1(c2ccc(Oc3ccccc3)cc2)OC(=O)N(Nc2ccccc2)C1=O` (stereo not given), for which the Potency was 39.1 µM (active).

`CC(C)[C@H](C(=O)O[C@H](C#N)c1cccc(Oc2ccccc2)c1)c1ccc(Cl)cc1`: the Potency result is “inactive”.

As to `N#CCCSCCC#N`, the Potency entry is “inactive”.

Consider `c1ccc2c(c1)OCC(C1=NCCN1)O2` (stereo not given), for which the Potency entry was “inactive”.

With `c1ccc2cc3c(cc2c1)-c1cccc2cccc-3c12`, the Potency entry is “inactive”.

As to `O=[N+]([O-])c1ccc2ccc3cccc4ccc1c2c34`, the Potency entry is “inactive”.

As to `Clc1ccc(C(Cl)(Cl)Cl)c(Cl)c1`, the Potency entry was “inactive”.

In the case of `Cc1cc(SCc2sc(-c3ccc(C(F)(F)F)c(F)c3)nc2C)ccc1OCC(=O)O`, the Potency is 21.9 µM (active).

Regarding `CN(C)CCc1c[nH]c2cccc(O)c12`, the Potency result was “inactive”.
